Sampled rows, rich in hits. Any-hit rate of the full collection: about 4%.
TRHR ag: agonists of human TRH receptor. TRHR cells, calcium flux fluo-8, FDSS agonist mode. activation, % at 2 µM. P34981. actives 0.18% (n = 360,000); note: 0% is about no effect
Target sequence (P34981 whole entry, looked up): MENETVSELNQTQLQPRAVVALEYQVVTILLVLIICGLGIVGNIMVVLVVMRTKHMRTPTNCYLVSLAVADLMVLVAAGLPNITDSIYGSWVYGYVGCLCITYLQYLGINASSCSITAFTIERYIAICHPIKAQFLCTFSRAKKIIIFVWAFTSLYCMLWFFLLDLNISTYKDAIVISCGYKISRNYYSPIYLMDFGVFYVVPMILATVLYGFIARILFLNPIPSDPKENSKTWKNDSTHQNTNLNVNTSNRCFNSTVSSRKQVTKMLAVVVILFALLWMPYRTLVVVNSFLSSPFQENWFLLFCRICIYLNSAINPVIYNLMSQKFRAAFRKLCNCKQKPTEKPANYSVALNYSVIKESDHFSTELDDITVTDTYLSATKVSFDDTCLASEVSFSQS
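TRHR-expressing cells, plated overnight in medium with 10% serum, were loaded with fluo-8 calcium dye at room temperature. After a 10 s baseline, library compound was pin-added and calcium release was recorded kinetically (ex 480/em 530) as agonist response.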
GRP78 ERSR act: induces the endoplasmic reticulum stress response in human glioma cells; Potency, µM, for inactives: at the highest dose activation, usual class: activators; actives 0.02% (n = 420,000); U87-MG GRP78 promoter luciferase reporter, 16 h; active = well fitted activation curve with a large enough effect; note: potency is the fitted concentration of half-maximal effect; series mostly up to about 76 µM; % of control where 0% means no effect; nearly all actives have a fitted effect of over 35% in size
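ERSR induction read as luciferase luminescence (Bright-Glo, 10 min at room temperature) in stably transfected human U87-MG glioma cells exposed to compounds for 16 h, using GRP78 as sensor.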
TRHR enhancer: allosterically enhances the human TRH receptor. actives 0.66% (n = 360,000). enhancement, % at 2 µM. P34981. TRHR cells, fluo-8 calcium fluorescence, EC20 TRH enhancement; in the data active = enhancement above about 30%; note: 0% is about no effect
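TRHR-expressing cells loaded with fluo-8 calcium dye were read kinetically (ex 480/em 530) during compound addition, then stimulated with an EC20 of TRH (10 nM final). Enhancement of the Gq-mediated intracellular calcium response was scored.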
D1 ag: agonists of human D1 dopamine receptor | actives 1% (n = 360,000) | P21728 | HEK293 T-REx D1 cells, calcium flux, agonist mode | activation, % at 2 µM; note: 0% is about no effect
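Agonism was scored from calcium flux recorded over 180 s (1 read/s) after pintool compound addition, following a 10-cycle baseline. Cells were inducible force-coupled HEK293 TREx D1, plated overnight at 30 C and loaded with no-wash calcium dye.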
D1 potentiator: potentiators of human D1 dopamine receptor. HEK293 TREx D1 cells, calcium flux, dopamine EC20 potentiation. P21728. actives 0.036% (n = 360,000). potentiation, % at 10 µM. AID 504651; in the data active = potentiation above about 30%; note: 0% is about no effect
D1 antag: blocks dopamine activation of the human D1 receptor; P21728; activity change, negative = inhibition, % at 10 µM; actives 3.2% (n = 360,000); AID 504652; HEK293 TREx D1 cells, calcium flux, dopamine EC80; hits give low values; in the data active = activity change below about -30%; note: % is set by controls: 0 for no effect and ±100 for the full control effect
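HEK293 T-REx cells expressing inducible, force-coupled D1 receptor; no-wash Ca dye, 30–90 min RT. Cmpd → 180 s read at 1 Hz → EC80 DA → 180 s read.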
* marks the source's active call; other numbers are inactive results; ? = inconclusive; · = no result shown; ! = not confirmed by another sample. Cut-off read from the data, not from the text of the source, unless noted: active = activation above about 30%; inactive = the rest.

SMILES	TRHR ag	GRP78 ERSR act	TRHR enhancer	D1 ag	D1 potentiator	D1 antag
O=C1NC(=O)N(c2ccc3c(c2)OCO3)C(=O)/C1=C/c1ccc(N2CCCCC2)o1	14	-1%	-2	22	3	3
O=Cc1cn(Cc2ccccc2F)c2ccccc12	-1	-3%	9	18	-4	-7
CO/C=C(/C(=O)OC)c1ccccc1Oc1cc(Oc2ccccc2C#N)ncn1	·	-3%	·	·	·	·
CN(C)C1(CNC(=O)Nc2ccc(Cl)c(Cl)c2)CCCCC1	4	2%	16	32*	-9	-7
Cc1ccc2c(c1)C1CN(C)CCC1N2C(=S)Nc1cccnc1 (stereo not given)	0	-5%	9	0	-9	·
O=c1[nH]c(=S)n(-c2ccc(Cl)cc2)c(O)c1C=Nc1ccc(N2CCOCC2)cc1	13	0%	33*	42*	-6	2
C=CCN1CCc2cccc3c2[C@H]1Cc1ccc(O)c(O)c1-3	0	?	4	32*	4	-90*
Cn1c2ccccc2c2cnn(CC(=O)N3CCC4(CC3)OCCO4)c(=O)c21	0	·	-5	0	-1	-31*
CC(C)[C@@]1(NC(=O)[C@@H]2C[C@@H]3c4cccc5[nH]cc(c45)C[C@H]3N(C)C2)O[C@@]2(O)[C@@H]3CCCN3C(=O)[C@H](Cc3ccccc3)N2C1=O	6	-1%	3	29	-6	-68*
COC(=O)C1=C(c2ccc(C(C)=O)cc2)C[C@@H]2CC[C@H]1N2C(=O)NCc1ccc(C(F)(F)F)cc1	7	12%	0	48*	-2	-41*
COc1ccc(OCC(=O)N2CCN(Cc3ccc(SC)cc3)CC2)cc1	0	0%	8	2	24	-38*!
CCN(CC)c1ccc(/C=C/[N+](=O)[O-])cc1	72*	0%	0	254*	-3	-19
Clc1ccccc1CN1CCN(c2cccc3[nH]ccc23)CC1	0	0%	1	0	-3	-48*
COC(=O)Cn1cc(/C=C2\C(=O)NC(=O)N(c3ccc(OC)cc3)C2=O)c2ccccc21	0	0%	-25	3	1	4
CCCN(CCC)c1c([N+](=O)[O-])cc(C(F)(F)F)cc1[N+](=O)[O-]	·	-3%	·	·	·	·
COC(=O)C1=C(c2ccc(OC)c(OC)c2)C[C@@H]2CC[C@H]1N2C(=O)NC(C)C	0	-4%	5	-2	6	-42*
COC(=O)C1=C(c2cccc3c2S(=O)(=O)c2ccccc2-3)C[C@@H]2CC[C@H]1N2C(=O)N1CCOCC1	-1	-1%	3	1	2	7
CC1CN=C(Nc2ccc(F)c(Cl)c2)S1 (stereo not given)	1	4%	-1	15	-3	-33*
CCCCCc1nc2ccccc2c(=O)n1-c1ccc(Cl)cc1[N+](=O)[O-]	0	-3%	-6	-1	1	-44*
CC(C)(O)C1O[C@H]2CC[C@@]3(C)[C@@](O)(CC[C@H]4Cc5c([nH]c6ccccc56)[C@@]43C)C2=CC1=O (stereo not given in full)	·	2%	·	·	·	·
FC(F)(F)c1ccc(CNCCc2ccc3c(c2)OCO3)cc1	1	1%	10	35*	-2	4
CCN(CC)C(=O)/C(Cl)=C(\C)OP(=O)(OC)OC	·	-3%	·	·	·	·
CN(C)C1(CNC(=O)c2ccc(NS(=O)(=O)c3ccc(Cl)c(Cl)c3)cc2)CCCCC1	0	-2%	-4	2	-6	22
CN1C(=O)NC(=O)C2(Cc3ccccc3N3CCOCC32)C1=O (stereo not given)	0	-1%	14	4	-6	-32*
OC(CN1CC=C(c2ccccc2)CC1)c1ccccc1 (stereo not given)	1	-1%	35*	4	-2	-11
SMILES	TRHR ag	GRP78 ERSR act	TRHR enhancer	D1 ag	D1 potentiator	D1 antag
O=S1(=O)N(Cc2ccccc2)CCCN1Cc1ccc(F)cc1Cl	1	-3%	20	10	-3	-44*
CCC(Oc1ccc(Cl)cc1)C(=O)OC1CC2CCC(C1)N2C (stereo not given)	·	-4%	·	·	·	·
COc1ccc(-c2nc(CN3C(=O)CN=C(c4ccccc4Cl)c4cc(Cl)ccc43)c(C)o2)cc1OC	0	-1%	-10	1	1	10
COC(=O)C1=C(c2ccccc2OCc2ccccc2)C[C@@H]2CC[C@H]1N2C(=O)NCCOc1ccccc1	2	-5%	-6	9	-6	-31*
CN(C(=O)Cc1ccc(Cl)c(Cl)c1)[C@H](CN1CCCC1)c1ccccc1	·	-4%	·	·	·	·
COc1ccc(Br)cc1CNCCc1ccc2c(c1)OCO2	·	-4%	·	·	·	·
COC(=O)C1=C(c2cccc(C#N)c2)C[C@@H]2CC[C@H]1N2C(=O)NC1CC1	0	1%	-1	1	0	·
COC(=O)C1=C(c2ccc(OC)c(OC)c2)C[C@@H]2CC[C@H]1N2C(=O)NC1CC1	0	-3%	-1	1	1	·
COC(=O)C1=C(c2cccc(OCc3ccccc3)c2)C[C@@H]2CC[C@H]1N2C(=O)NCc1ccccc1C(F)(F)F	1	-4%	34*	4	-3	-1
O=CC(Cl)P(=O)(N1CCOCC1)N1CCOCC1 (stereo not given)	0	1%	0	1	-6	-36*
O=C(CN1CCCC2CCCCC21)c1ccc(I)cc1 (stereo not given)	·	-3%	·	·	·	·
CC(Cc1ccccc1)NC(N)=O (stereo not given)	0	-3%	13	1	0	-8
C[C@H]1CO1	·	0%	·	·	·	·
OC(CN1CCC(c2c[nH]c3ccccc23)CC1)C(F)(F)F (stereo not given)	1	-7%	3	4	-9	-41*
C[N+](C)(C)CCOC(=O)C(O)(c1ccccc1)c1ccccc1	·	-3%	·	·	·	·
CC(/C=C(\C)Nc1ccccc1)=Nc1ccccc1	0	3%	8	2	-14	-25
Cc1ccc(N2CCN(CCc3ccccc3)CC2)cc1	0	-2%	4	4	-11	-44*
O=C(Cc1ccc([N+](=O)[O-])cc1)N1CCN(Cc2ccc3c(c2)OCO3)CC1	0	-1%	2	3	1	-36*
O=[N+]([O-])c1ccc(NC2CCCC2)c2ccncc12	-1	-4%	35*	13	-1	-22

Bioassay records: PubChem, National Center for Advancing Translational Sciences (NCATS)
